# Screens from PubChem.
# SW480 rerep – A quantitative high throughput screen for small molecules that induce DNA re-replication in SW480 colon adenocarcinoma cells. SW480 DNA re-replication, Hoechst DNA content imaging, 48 h. Potency, µM (highest dose often 46.1 µM), for the others: top-dose re-replication activation, hits mostly activators. hit rate 1.8% among 340,000. AID 624297, 2012; note: % of control where 0% means no effect; nearly all actives have a fitted effect of over 55% in size
#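 Per well, 250 cells were exposed to pinned compound for 48 hr. Nuclear DNA was visualised with Hoechst (40 min, 37 C) and total object intensity recorded by fluorescence scanning.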
# HT1080-NT tox – qHTS for induction of synthetic lethality in tumor cells producing 2HG: qHTS for the HT-1080-NT fibrosarcoma cell line. HT-1080-NT fibrosarcoma viability, CellTiter-Glo ATP luminescence, 48 h. Potency, µM (doses to about 46.1 µM), without a hit: at the highest dose activity, negative = less viability, actives largely listed as cytotoxic. hit rate 1.6% among 360,000;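 note: NT is the 2HG producing partner of a matched IDH1 knockdown line; 0% = DMSO-treated cells and -100% = media-only wells without cells; nearly all actives have a fitted effect of over 55% in size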
#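 HT-1080-NT fibrosarcoma cells (2HG-overproducing), 750 cells/well in RPMI with 5% FBS, dosed after 2 h and incubated 48 h at 37C. CellTiter-Glo luminescence normalized to DMSO and no-cell wells; concentration-response curves fitted and classed.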
# KB-V1 cytotox – qHTS assay for MDR1-selective chemotherapeutics: Primary screen using the drug-selected MDR subline cells KB-V1. KB-V1 MDR cells viability, CellTiter-Glo, 72 h. Potency, µM (top dose mostly 46.1 µM), most hits filed as cytotoxic. hit rate 3.4% among 400,000. AID 1347076, 2019; note: % is set by controls: 0 for no effect and ±100 for the full control effect; nearly all actives have a fitted effect of over 60% in size
#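 In this primary screen, KB-V1 cells overexpressing P-gp are incubated with library compounds (lowest to highest concentration) for 72 h at 37 degrees C before a luminescent ATP viability read.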
# MCF10A rerep – A quantitative high throughput screen for small molecules that induce DNA re-replication in MCF 10a normal breast cells. MCF 10A DNA re-replication, Hoechst nuclear intensity, 48 h. Potency, µM (titrated, usually from 46.1 µM), for the others: at the top dose activity, positive = re-replication, hits mostly activators. hit rate 2.9% among 350,000. AID 624296, 2012; note: % of control where 0% means no effect; nearly all actives have a fitted effect of over 50% in size
# KB-3-1 cytotox – qHTS assay for MDR1-selective chemotherapeutics: Primary screen using the parental adenocarcinoma cell KB-3-1. KB-3-1 viability, CellTiter-Glo ATP luminescence, 72 h. Potency, µM (highest dose often 46.1 µM), most hits filed as cytotoxic. hit rate 1.4% among 400,000. AID 1347075, 2019; note: % is set by controls: 0 for no effect and ±100 for the full control effect; nearly all actives have a fitted effect of over 60% in size
#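 Using CellTiter-Glo luminescence, growth of non-resistant KB-3-1 adenocarcinoma cells is assessed 72 h after pin-tool compound addition at 37 °C. Normalized responses across the concentration series yield fitted curves.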
# HT1080 IDH1KD tx – qHTS for induction of synthetic lethality in tumor cells producing 2HG: qHTS for the HT-1080-IDH1KD cell line; hit rate 2% among 360,000; Potency, µM (highest dose often 46.1 µM), without a hit: at the highest dose activity, negative = toxicity, usual class: cytotoxic; HT-1080 IDH1 knockdown viability, ATP luminescence, 48 h;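 note: 0% = DMSO wells and -100% = cell-free medium wells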
#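 Luminescent ATP read-out (CellTiter-Glo, 10 min at room temperature) after 48 h compound exposure at 37 °C gave viability of IDH1-knockdown HT-1080 cells. Activity was normalised to DMSO and cell-free wells, then fitted as concentration-response curves.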
# * hit, by the source's call; i = inactive; ? = inconclusive; · = not tested or not shown; ! = repeats disagree; [ ] = remark or other dose. Shown are actives, neighbours in structure and some others; about 8% of the full set was active somewhere. Calls come from the whole dose curve; as a rule, active = well fitted curve in the direction sought with a large enough effect; inconclusive = small, poorly fitted or top-dose-only effect, or another doubt; inactive = no such curve, though single readings can be large; an effect the other way counts as inactive or inconclusive. Potency is the fitted concentration of half-maximal effect.
SMILES,SW480 rerep,HT1080-NT tox,KB-V1 cytotox,MCF10A rerep,KB-3-1 cytotox,HT1080 IDH1KD tx
CC1(C)N=C(N)N=C(N)N1c1ccc(OCCCOc2ccccc2)c(Cl)c1,5.0%,?,i,?,?,2.06µM*
CC(=O)Nc1ccc(Nc2nc(-c3c(C)nc4ccccn34)cs2)cc1,?,?,?,?,?,2.91µM*
Cc1csc(NC(=O)CSc2[nH]c(=O)ncc2C)n1,-3.2%,4.5%,?,-0.1%,i,1.9%
CN(CC(=O)Nc1ccc(Cl)c(Cl)c1)C(=O)CN1C(=O)NC2(CCCC2)C1=O,-42.9%,-20.9%,i,0.5%,i,-29.3%
O=C(c1ccc(Cl)c(Cl)c1)c1cc(-c2ccccn2)c(N2CCOCC2)s1,22.1%,-6.0%,4.11µM*,20.6µM*,i,-7.1%
CC(=O)N1Cc2ccccc2CC1C(=O)OCC(=O)c1c(N)n(C)c(=O)n(C)c1=O (centres undefined),-2.8%,-4.3%,i,5.3%,i,2.0%
COC(=O)c1cc(Cl)ccc1NCC(N)c1ccccc1 (centres undefined),·,20.6µM*,i,·,i,18.4µM*
CC(C)(C)c1ccc(C2=NC(=O)C(CC(=O)O)S2)cc1 (centres undefined),13.4%,2.2%,?,11.5%,i,-1.6%
Cc1ccc(S(=O)(=O)N2c3cc(C)ccc3OCC2C(C)(C)C)cc1 (centres undefined),?,?,?,16.4µM*,?,?
Cc1cc(C(=O)O)ccc1-c1ccc(/C=C2\NC(=O)N(Cc3ccc(F)cc3)C2=O)o1,9.2µM*,1.3%,i,3.66µM*,i,0.8%
COc1ccc(C(=O)CC(=O)Nc2ccc([N+](=O)[O-])cc2)cc1,-1.7%,?,i,?,i,?
CCc1nc(CN2CCCC(C(=O)c3ccc4c5c(cccc35)CC4)C2)c(C)[nH]1 (centres undefined),?,14.6µM*,?,?,i,16.4µM*
COc1ccccc1CNc1ncc(-c2ccc(F)cc2)n1C,-40.1%,-13.2%,i,1.4%,i,-7.4%
CCOC(=O)C1(Cc2ccccc2)CCN(Cc2cccn2-c2cccnc2)CC1,0.8%,2.4%,i,-3.5%,i,-1.9%
Cc1occc1C(=O)N/N=C/c1ccc(N(C)C)cc1,-47.2%,?,i,7.4%,i,23.1µM*
CC1CCCCN1C(=O)c1ccc(CS(=O)(=O)Cc2ccccc2)cc1 (centres undefined),-8.0%,0.0%,·,?,·,-6.9%
O=C(Cn1nc(-c2cccc([N+](=O)[O-])c2)c2ccccc2c1=O)Nc1cccnc1,-19.3%,-3.8%,i,-0.7%,i,-11.6%
CC(=O)Nc1sc(C)c(C)c1C(=O)OCC(=O)Nc1ccccc1,-26.9%,5.2%[9.24 µM],i,?,i,-3.1%
COc1ccc(C2CN=NC23CCc2ccccc2C3=O)cc1 (centres undefined),49.6%,?,?,?,?,16.4µM*
CC(Oc1ccc(Cl)cc1Cl)C(=O)NNC(=O)c1ccncc1 (centres undefined),-1.3%,?,i,-1.2%,i,-7.2%
CCCOc1ccc2c(CC)cc(=O)oc2c1C,8.0%,5.4%,13µM*,10.1%,i,-0.1%
COc1ccc(CCNC(=O)C2CCCN(S(=O)(=O)N3CC(C)CC(C)C3)C2)cc1OC (centres undefined),-17.6%,8.7%,?,7.9%,i,15.8%
O=C(Nc1ccc([N+](=O)[O-])cc1Cl)c1ccccc1O,·,·,16.4µM*,·,2.91µM*!,·
CCn1c(=O)c2cc(C(=O)N(C)c3cc(Cl)c(OC)cc3OC)sc2c2ccccc21,·,·,i,·,i,·
COc1ccc(C(=O)c2cc3cccc(OC)c3o2)cc1,-2.9%,18.4%,i,-0.3%,i,-0.2%
SMILES,SW480 rerep,HT1080-NT tox,KB-V1 cytotox,MCF10A rerep,KB-3-1 cytotox,HT1080 IDH1KD tx
CCOC(=O)CC(=O)CSc1nc(-c2cccnc2)ccc1C#N,-18.4%,16.0%,i,-4.8%,i,27.9%
CCOc1cc2nc(-c3ccc(OC)c(OC)c3)nc(NCCCN3CCOCC3)c2cc1OC,?,?,?,11.6µM*,i,?
O=C(CSc1ccc2c(c1)OCCO2)NCCN1C(=O)CSC1=O,-3.9%,0.4%,?,0.0%,i,0.8%
Cc1cccc(OCc2nnc(SCC(=O)N3CCN(c4ccccc4)CC3)o2)c1C,-3.5%,-6.0%,?,9.3%,i,-11.3%
COC(=O)c1c(NC(=O)CN2CCCc3ccccc32)sc(C)c1C,?,-5.7%,?,14.6µM*,i,-22.3%
CCN(CC)S(=O)(=O)c1cccc(C(=O)NCCc2ccccc2)c1,-2.9%,-13.3%,9.2µM*,3.5%,i,-16.4%
CC(C)c1ccc(NC(=O)CCc2ccccc2)cc1,?,?,7.31µM*,8.2µM*,?,5.8µM*
CCC(C)(C)n1nnnc1C(C(C)C)N(Cc1ccco1)Cc1cc2cc3c(cc2[nH]c1=O)OCO3 (centres undefined),?,-2.2%,14.6µM*,?,?,-27.8%
COCCNC(=O)/C(C#N)=C/c1c(N2CCN(C)CC2)nc2c(C)cccn2c1=O,20.6µM*,4.5%,i,-6.1%,i,2.5%
CCc1ccc(C(=O)Cn2ncc(Cl)c(Cl)c2=O)cc1,7.31µM*,14.6µM*,?,5.8µM*,7.31µM*,?
NC(=O)c1cc(-c2ccccc2)sc1NC(=O)CN1CCCCC1,2.5%,?,i,?,i,14.6µM*
CCOC(=O)COc1ccc(S(=O)(=O)Nc2cccc(SC)c2)cc1,-1.0%,10µM*,i,6.0%,i,?
COc1cc(C(=O)/C=C/Nc2ccc(NC(C)=O)cc2)cc(OC)c1OC,2.4%,?,20.6µM*,13µM*,i,18.4µM*
COc1ccc(C2NC(=O)NC(C)=C2C(=O)OC2CCCCC2)cc1OC (centres undefined),-9.0%,-1.3%,i,2.1%,i,7.8%
CN1CCN(C(=O)CSc2nnc(COc3ccccc3)o2)CC1,-2.6%,-0.5%,i,?,i,1.5%
